LmPK inh: LmPK (Leishmania mexicana) enzyme inhibition. AID 1721. 290,000 tested, 0.37% active. Potency, µM (top dose mostly 57.5 µM), most hits filed as inhibitors. purified LmPK, Kinase-Glo ATP luminescence, 1 h
Target sequence (Q27686 whole entry, looked up): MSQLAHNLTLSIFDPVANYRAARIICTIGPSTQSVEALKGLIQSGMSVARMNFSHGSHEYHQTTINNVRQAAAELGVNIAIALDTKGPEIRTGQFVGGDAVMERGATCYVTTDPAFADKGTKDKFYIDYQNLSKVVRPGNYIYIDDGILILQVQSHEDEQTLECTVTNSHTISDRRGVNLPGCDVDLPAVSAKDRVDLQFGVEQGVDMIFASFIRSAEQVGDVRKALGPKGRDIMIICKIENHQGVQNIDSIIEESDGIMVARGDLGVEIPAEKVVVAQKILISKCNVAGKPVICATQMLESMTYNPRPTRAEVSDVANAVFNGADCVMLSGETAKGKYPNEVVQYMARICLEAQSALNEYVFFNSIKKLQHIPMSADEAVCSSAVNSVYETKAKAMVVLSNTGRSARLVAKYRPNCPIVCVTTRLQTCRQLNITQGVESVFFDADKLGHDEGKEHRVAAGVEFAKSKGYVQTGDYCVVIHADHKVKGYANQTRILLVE
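Kinase-Glo luminescence read after 1 h RT reaction of 0.1 nM LmPK with 0.5 mM PEP and 0.1 mM ADP. Activity scaled between uninhibited and enzyme-free controls.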
Pf growth 96h: P. falciparum growth inhibition at 96 hours. P. falciparum luciferase reporter growth, 96 h. Potency, µM (highest dose often 28.7 µM), actives largely listed as inhibitors. 320,000 tested, 6.9% active
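Readout is luminescence from an integrated firefly luciferase in P. falciparum. Red cells, 2% hematocrit and 0.05% parasitemia final, were cultured with compound through two parasite generations (96 hours) at 37 C, 5% CO2.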
Pf growth 48h: inhibits P. falciparum growth in the first generation, 48 h; P. falciparum luciferase growth in erythrocytes, 48 h; Potency, µM (titrated, usually from 28.7 µM), actives largely listed as inhibitors; 310,000 tested, 5.9% active; AID 504832
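Luminescence readout; reporter = integrated firefly luciferase in P. falciparum. RBC culture at 2% hematocrit, 0.1% parasitemia final, 37 C/5% CO2; decreased signal taken as growth inhibition.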
Shiga toxin inh: inhibitors of Shiga toxin in Vero cells; Vero cells, Shiga toxin protein synthesis inhibition reporter; inhibition, % at 38.7 µM; 290,000 tested, 9.2% active; AID 2315; in the data active means inhibition mostly above about 28%, no sharp cut-off; inactive means mostly below about 43%
Cycloheximide cs: affects cycloheximide protein synthesis inhibition readout, counter-screen; cell reporter, cycloheximide protein synthesis inhibition counterscreen; max response, %; 300,000 tested, 12% active; AID 2314; in the data active means max response mostly above about 13%, no sharp cut-off; inactive means mostly below about 14%; further: read at 38.3 µM for the half of the compounds with a filed dose
Hits are given with their value; 0 = inactive; ? = inconclusive; - = no result given; ! = not active in a repeat; [ ] = remark or other dose. In the library only some 22% were active in any assay of this set; here they are far more common. Unless noted, the call rests on the fitted dose curve; in most records, active means well fitted inhibition curve with a large enough effect; inconclusive means small, poorly fitted or top-dose-only effect, or another doubt; inactive means no such curve, though single readings can be large or run the other way.

SMILES | LmPK inh | Pf growth 96h | Pf growth 48h | Shiga toxin inh | Cycloheximide cs
Cc1cccc(Nc2nnc(SCC(=O)NCc3cccs3)s2)c1 | 0 | 0 | 0 | 62 | 19
CC1(C)NC(=O)N(CCOCCSc2ccccc2)C1=O | 0 | 9.3µM | 0 | 0 | 0
Cc1ccc(CN(CC(O)COc2cccc3[nH]cc(C)c23)C(C)(C)C)cc1 (stereo not given) | 0 | 10.4µM | 10.4µM | 0 | 0
COC(=O)COc1cc(Br)c(/C=C2/SC(=O)N(CC(=O)N3CCCC3)C2=O)cc1OC | 0 | ? | ? | 0 | 0
Cc1cccc(NC(=O)CN(C2=NC3CS(=O)(=O)CC3S2)c2ccccc2F)c1 (stereo not given) | 0 | 0 | 0 | 0 | 0
COCCCn1c(SCC(=O)N2CCOCC2)nc2ccccc2c1=O | 0 | ? | 0 | 0 | 0
CCOC(=O)CSc1nnc(NC(=O)c2ccco2)s1 | 0 | 0 | ? | 0 | 0
O=C(NCc1ccco1)C(=O)N1CCCC1 | 0 | 0 | 0 | 0 | 0
O=C(CSc1nc(O)cc(=O)n1-c1ccc(Cl)c(Cl)c1)Nc1ccc(Cl)cc1Cl | 0 | 0 | 0 | 0 | 0
O=C(Nc1ccc(Cl)cc1)Nc1ccc2c(c1)N1CCN=C1S2 | 0 | 2.08µM | 0.738µM | 0 | 0
CC(C)CC(=O)Nc1ccc2ccccc2c1 | 0 | 0 | 0 | 92.3! | 0
COc1cccc(-c2csc(N3CCN(C(=S)Nc4ccccc4Cl)CC3)n2)c1 | 0 | ? | 13µM | 0 | 0
CCC(=O)N1CCN(c2ccc(NC(=O)c3ccc4ccccc4c3)cc2)CC1 | 0 | ? | 0 | 0 | 0
CC(C)Sc1nnc(NC(=O)c2ccco2)s1 | 0 | 0 | 0 | 113.5 | 34.7
CC(C)NC(=O)CC(c1ccccc1)c1cc(Br)ccc1O (stereo not given) | 0 | ? | - | 0 | 0
Clc1ccc(-c2csc(N/N=C\c3cccnc3)n2)cc1 | 0 | 0 | ? | 0 | 28.0
CC1(C)CC(=NOC(=O)c2ccccc2)CC(C)(C)N1O | 0 | 0 | 0 | 0 | 0
CC(=O)CC(c1ccccc1)S(=O)(=O)c1ccc([N+](=O)[O-])cc1 (stereo not given) | 0 | 0 | 0 | 0 | 0
O=C(CCN1C(=O)C2C3CCC(C3)C2C1=O)OCC(=O)c1ccc(Cl)cc1 (stereo not given) | 0 | 0 | 0 | 0 | 0
COc1ccc(N2C(=O)c3ccccc3NC2c2ccc(OC)c(COc3ccccn3)c2)cc1 (stereo not given) | 0 | 0 | 0 | 0 | 16.1
COC1OC(CO)C(OC2OC(C(=O)O)C(OC3OC(COS(=O)(=O)O)C(OC4OC(C(=O)O)C(OC5OC(CO)C(OC6OC(C(=O)O)C(OC7OC(COS(=O)(=O)O)C(OC8OC(C(=O)O)=C[C@H](O)C8OS(=O)(=O)O)C(O)C7NC(C)=O)[C@@H](O)C6O)C(O)C5NC(C)=O)[C@@H](O)C4O)C(O)C3NC(C)=O)[C@@H](O)C2O)C(O)C1NC(C)=O (stereo not given in full) | - | 7.57µM | 12µM | - | -
COc1ccc(-c2nnc3n2N=C(c2c(OC)cccc2OC)CS3)c(OC)c1 | - | - | - | 0 | 0
Cn1nc(C(F)(F)F)c(/C=N/OC(=O)c2ccccc2)c1Cl | 0 | 0 | 0 | 0 | 0
CN(Cc1cnccn1)C(=O)CC1C(=O)NCCN1Cc1cccc(Oc2ccccc2)c1 (stereo not given) | 0 | 0 | 0 | 0 | 0
Clc1cccc(Cl)c1C[n+]1ccc2ccccc2c1 | 0 | 0 | 2.08µM | 0 | 0
SMILES | LmPK inh | Pf growth 96h | Pf growth 48h | Shiga toxin inh | Cycloheximide cs
CCSc1ccc(NC(=O)c2cccnc2)cc1 | 0 | 0 | 0 | 0 | 34
FC(F)(F)c1ccccc1NC(=S)Nc1cccc2cnccc12 | 0 | 0 | 0 | 0 | 0
CN(C)c1ccc(N=C/C=C2\N(C)c3ccccc3C2(C)C)cc1 | 0 | ? | ? | 167.2 | 68.2
O=[N+]([O-])c1ccc(Cl)cc1NCC1CCCO1 (stereo not given) | 0 | 0 | 0 | 0 | 0
COc1ccccc1N1CCN(C(=O)CCc2nnc3ccc(N4CCCC4)nn23)CC1 | 0 | ? | 0 | 0 | 0
CCOc1ccc(N(CC(=O)NCc2ccc(F)cc2)C(=O)CCC(=O)Nc2nccs2)cc1 | 0 | ? | ? | 0 | 0
Cc1cccc(-n2c(O)c(C=NCCCN3CCOCC3)c3ccccc3c2=O)c1 | 0 | ? | 7.4µM | 0 | 0
FC(F)Oc1ccc(NC(=S)N2CCc3ccccc32)cc1 | 0 | 0 | 0 | 78 | 36
Cc1ccc(NC(=O)CN(C)C(=O)COc2cc(F)ccc2[N+](=O)[O-])cc1 | 0 | 0 | 0 | 0 | 0
Cc1ccc(C2=N/C(=C\N3CCCCC3)C(=O)O2)cc1 | 0 | ? | - | 142.8 | 73.4
COc1ccc(C(CC(=O)O)NS(=O)(=O)c2ccc3c(c2)N(C(C)=O)CC(C)O3)cc1 (stereo not given) | 0 | 0 | 0 | 0 | 0
C/C(=C\c1ccco1)CN1CCN(Cc2ccc(C)o2)C(CCO)C1 (stereo not given) | 0 | 0 | 0 | 0 | 0
Cc1cccc(-c2nnc(NC(=O)c3ccco3)s2)c1 | 0 | 0 | 0 | 0 | 20.6
Cc1nc2ccccc2c(=O)n1/N=C/c1ccc(O)cc1O | 0 | 0 | 0 | 0 | 0
Cc1ccc(N(Cc2ccccc2)C(=O)c2cc(S(=O)(=O)N3CCOCC3)ccc2Cl)cc1 | - | 13.1µM | ? | - | -
Cc1ccc(C)c(SCC(=O)OCC(=O)NCCNC(=O)COC(=O)CSc2cc(C)ccc2C)c1 | - | 0 | 0 | - | -
COCCn1c(N)c(N(Cc2ccccc2)C(=O)c2ccc(-c3ccc(Cl)cc3)o2)c(=O)[nH]c1=O | - | 0 | ? | - | -
COc1ccc2oc(C(=O)OCC(=O)Nc3ccc(C(=O)N(C)C)cc3)c(C)c2c1 | 0 | 0 | 0 | 0 | 16.6
CC(C)(C)N(Cc1ccccc1)C(=O)COC(=O)CSc1ccc([N+](=O)[O-])cc1 | - | 0 | 0 | - | -
CC1N=C(N)C(c2nc3ccccc3n2C)=C1O (stereo not given) | 0 | 0 | 0 | 0 | 0
O=C(Nc1ccccc1C(F)(F)F)c1ccccn1 | 0 | 0 | 0 | 0 | 32
C=CCn1cnc2c(oc3ccccc32)c1=O | 0 | 0 | 0 | 0 | 25
CCN1CCN(C(=O)COc2ccc3c(c2)C(=O)CC2(CCN(C(C)=O)CC2)O3)CC1 | 0 | 8.3µM | - | 0 | 0
COC(=O)c1ccc2c(=O)n(CC3CCCO3)c(SCC(=O)Nc3ccc(OC)cc3OC)nc2c1 (stereo not given) | 0 | ? | 6.57µM | 0 | 0
COc1ccc(S(=O)(=O)N2CCN(C(=O)Nc3ccccc3OC)CC2)cc1 | 0 | 0 | ? | 0 | 0
SMILES | LmPK inh | Pf growth 96h | Pf growth 48h | Shiga toxin inh | Cycloheximide cs
C/C(=N\NC(=O)c1c(C)nc2ccccn12)c1ccc(O)cc1O | 0 | 3.3µM | ? | 0 | 0
CC[C@H](C)[C@H](NC(=O)[C@H](CCC(=O)O)NC(=O)CNC(=O)[C@H](CCCCN)NC(=O)[C@H](CCC(=O)O)NC(=O)[C@H](CCSC)NC(=O)[C@H](CCSC)NC(=O)[C@H](CCSC)NC(=O)[C@H](CCC(=O)O)NC(=O)CNC(=O)[C@H](CO)NC(=O)[C@H](CO)NC(=O)[C@H](CO)NC(=O)[C@@H](N)CC(N)=O)C(=O)N[C@@H](CCCCN)C(=O)O | - | - | - | 0 | 0
O=C(COc1ccc2c(-c3ccccc3)cc(=O)oc2c1)Nc1ccc(CCO)cc1 | 0 | 0 | 0 | 0 | 0
CSC1=NCCN1C(=O)Cc1ccc(-c2ccccc2)cc1 | 0 | 0 | 0 | 42 | 0
Cc1ccc(S(=O)(=O)N2CCCCC2CCNC(=O)C(=O)NCC2CCCO2)cc1 (stereo not given) | - | 0 | 0 | - | -
O=C(c1cc(COc2c(F)cccc2F)on1)N1CCC(c2ccccc2F)C1 (stereo not given) | 0 | 9.3µM | 0 | 90 | 36
NC(=O)[C@H](Cc1cc2ccccc2s1)NC(=O)[C@@H]1CC2(CC(c3cccc(NC(=O)[C@@H]4CCC(=O)N4)c3)=NO2)CN1C(=O)c1ccccc1 (stereo not given in full) | 0 | 10µM | 13µM | 0 | 0
CC(=O)Nc1ccc(C(=O)OCC(=O)NC(=O)NC(C)(C)C)cc1 | 0 | ? | - | 0 | 0
COc1cc([N+](=O)[O-])ccc1NC(=O)CSc1nccn1C | 0 | 0 | 0 | 0 | 0
CC(C)c1[nH]nc2c1C(c1cccc(OC(=O)N3CCOCC3)c1)C(C#N)=C(N)O2 (stereo not given) | 0 | 12µM | 0 | 0 | 0
